Source: PubChem
In the library only some 3.3% were active in any assay of this set; here they are far more common.
Autofluor counter – counter-screen for toxin protease inhibitors: compound fluorescence | compound autofluorescence counterscreen, microsphere flow cytometry; hits give high values | fluorescence intensity (concentration not given with the values) | 360,000 tested, 3.1% active | AID 624483; in the data active = fluorescence intensity above about 16000; inconclusive = no clear call, values can overlap the other calls
BoNT F protease – blocks Botulinum neurotoxin F light chain protease; 360,000 tested, 0.22% active; inhibition, % at 10 µM; Multiplex microsphere protease cleavage assay, flow cytometry; in the data active = inhibition above about 35%, passing the limit was not always enough; inconclusive = no clear call, values can overlap the other calls; also: plate controls were buffer without enzyme for full effect and enzyme alone for no effect
BoNT-A LC inh2 – inhibitors of Botulinum neurotoxin A light chain protease | multiplex microsphere protease substrate cleavage, flow cytometry | inhibition, % at 10 µM | 360,000 tested, 0.17% active | AID 588499; also: plate controls were buffer without enzyme for full effect and enzyme alone for no effect
MazF activator – activators of E. coli MazEF toxin-antitoxin RNase; FAM/BHQ RNA-DNA oligo cleavage fluorescence, 5 h; activation, % at 20 µM; 350,000 tested, 0.32% active; AID 504720; in the data active = activation above about 50%
Target sequence (P0AE70 whole entry, looked up): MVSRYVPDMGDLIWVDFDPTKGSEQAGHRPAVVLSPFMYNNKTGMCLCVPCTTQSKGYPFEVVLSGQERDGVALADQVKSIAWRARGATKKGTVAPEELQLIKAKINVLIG
PriA SSB inh – inhibitors of Klebsiella pneumoniae PriA binding to SSB C-terminal tail. AlphaScreen SSBct-PriA binding, biotinylated peptide. inhibition, % at 33 µM. 430,000 tested, 0.6% active. AID 1272365; in the data active = inhibition mostly above about 37%, no sharp cut-off; inactive = mostly below about 20%;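 also: plate controls were negative control peptide for no effect and reference peptide for full effect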
Anthrax LF inh2 – inhibitors of Bacillus anthracis lethal factor protease | multiplex microsphere protease cleavage assay, LF | 360,000 tested, 0.12% active | inhibition, % at 10 µM | AID 588501; also: plate controls were buffer without enzyme for full effect and enzyme alone for no effect
Numbers without * were called inactive; ? = inconclusive; . = no result shown. Rule as the data show it, unless noted: active = inhibition above about 30%; inconclusive = no clear call, values can overlap the other calls; inactive = below that.

SMILES	Autofluor counter	BoNT F protease	BoNT-A LC inh2	MazF activator	PriA SSB inh	Anthrax LF inh2
Nc1ccccc1Nc1ccccc1	2257	-24.0	4.4	3.6	63.9*	-2.4
Cc1ccc(-c2nc(NCc3ccco3)c3ccccc3n2)cc1	2547	-2.2	-0.2	5.8	-19.0	-2.2
O=C(Cn1nc2c(cc1=O)CCCC2)Nc1ccc(Br)cc1	.	.	.	.	8.0	.
O=C(Cc1cc(-c2ccc(Cl)cc2)on1)NCc1cccs1	.	.	.	.	8.0	.
CC(=NNC(=O)c1ccc(Cl)c(Cl)c1)c1ccccn1	.	.	.	.	-5.6	.
O=C(CN1C(=O)C(=O)c2ccccc21)NC1CCCCC1	21596*	4.5	?	9.1	-6.0	-0.1
CCOc1ccc(S(=O)(=O)n2cc(-c3ccc(F)cc3)c(N)n2)cc1	23064*	0.3	2.1	2.2	-2.8	1.3
COc1ccc(CN2CCN(S(=O)(=O)c3ccc(F)cc3)CC2)c(OC)c1OC	21826*	3.9	1.4	3.0	3.3	-3.7
CCOC(=O)c1ccc(Nc2c(CC)c(C)nc3ncnn23)cc1	17060*	-2.1	-2.5	4.2	-12.6	-2.8
Cc1cc(C)n(-c2ccc(=O)[nH]n2)n1	.	.	.	.	10.0	.
C=CCCC(=O)NC[C@@](O)(c1ccccc1)C1CC1	.	.	.	.	-4.0	.
CCCCOC(=O)Nc1ccc(N2CCOCC2)cc1	20906*	-4.9	?	4.8	22.0	-5.5
CS(=O)(=O)N1CCCC1C(=O)Nc1nc(-c2ccccc2)c(-c2ccccc2)s1 (configuration not stated)	.	.	.	.	-5.0	.
O=C(NCCOc1ccccc1)C1c2ccccc2Oc2ccccc21	.	.	.	.	-14.0	.
CCc1c(C)nc2ncnn2c1NCCc1ccc(OC)c(OC)c1	18500*	3.6	4.5	-1.5	-3.9	-1.1
COc1ccc(C2C(C#N)=C(N)N(N(C)C)C3=C2C(=O)CCC3)cc1 (configuration not stated)	3857	56.8*	4.3	1.3	0.4	-1.5
Cc1nsc(C(=O)N2CCC(Cc3ccccc3)CC2)n1	.	.	.	.	-24.0	.
Cc1cc(NC(=O)C(=O)NCC(c2ccco2)N(C)C)no1 (configuration not stated)	.	.	.	.	-9.0	.
Cn1cccc1-c1nc2ccc(NC(=O)c3ccc([N+](=O)[O-])cc3)cc2[nH]1	19889*	-12.1	0.9	8.7	-5.5	-4.5
CN(C(=O)COC(=O)c1ccc([N+](=O)[O-])cc1N)c1ccccc1	4003	-3.0	0.1	69.8*	8.7	-1.4
COc1ccccc1NS(=O)(=O)c1ccc(NN=Cc2ccccc2OCC(=O)O)c([N+](=O)[O-])c1	.	.	.	.	42.5*	.
O=C(c1cc(-c2ccccc2)on1)N1CCC(Oc2cnccn2)CC1	.	.	.	.	4.0	.
O=C(NN=Cc1c[nH]c2ccccc12)c1ccccc1O	.	.	.	.	-7.6	.
CCOC(=O)c1c(NC(C)=O)sc2c(O)cccc12	21384*	-6.1	-5.1	2.6	-2.7	0.0
CN(C)c1ccc(-n2cccc2/C=C/[N+](=O)[O-])cc1	3705	-1.6	3.0	-11.7	1.0	9.4
SMILES	Autofluor counter	BoNT F protease	BoNT-A LC inh2	MazF activator	PriA SSB inh	Anthrax LF inh2
Cc1ccc(-n2nc(C)cc2NC(=O)COc2cc(C)cc3oc(=O)c4c(c23)CCC4)cc1	22051*	2.7	0.7	44.6	-6.0	-0.7
O=C(CC1CCCCC1)NCCN1CCn2cc(OCc3ccccc3)c(=O)cc2C1=O	.	.	.	.	-15.0	.
CC(=O)Nc1cccc(NC(=S)Nc2cccc3ccccc23)c1	5128	2.9	1.2	0.9	19.9	-3.2
CC1(CCC#N)N=C(SCCC#N)N(c2ccccc2)C1=O (configuration not stated)	23294*	-2.4	?	7.1	-5.4	-0.6
CN1/C(=C\C=O)C(C)(C)c2ccccc21	5805	-6.7	-0.9	18.2	-3.3	-2.7
O=C(Nc1ccccc1C(F)(F)F)N1CCN(c2ccc3nncn3n2)CC1	20519*	-3.7	-1.9	2.3	-12.0	-3.9
COCCNC(=O)c1ccccc1NC(=O)COc1ccccc1	20130*	4.1	1.6	-0.4	-5.0	1.9
COC(=O)CSc1nnc2n(C3CCCCC3)c(=O)c3c4c(sc3n12)CCCC4	8015	-0.5	-0.1	3.6	-14.3	0.8
CC(=O)c1c(C)[nH]c(C(=O)NC2CCSc3ccccc32)c1C (configuration not stated)	4588	-5.3	-2.3	-7.8	44.9*	-1.9
Cn1c(=O)c2c(nc(NCc3ccc4c(c3)OCO4)n2Cc2ccc(F)cc2)n(C)c1=O	18743*	12.1	8.0	0.2	-2.4	-5.8
Cc1cc(C)nc(N2CCCC(C(=O)Nc3cc(F)ccc3C)C2)n1 (configuration not stated)	22529*	2.2	2.5	4.6	-11.0	-2.8
c1cc(C2CCNCC2)cs1	.	.	.	.	-3.0	.
CC(C)N(C1=CC(=O)OC12CCCCC2)C(C)C	4461	?	0.3	7.7	-11.6	19.7
COc1ccc(OC)c(NC(=O)COc2cc(C(C)(C)C)nn2-c2nc(C)cc(C)n2)c1	.	.	.	.	-5.0	.
CCc1nnc(NC(=O)CCc2ccc(C)o2)s1	10756	-5.0	0.5	5.8	9.1	-2.9
NS(=O)(=O)c1ccc(NC(=O)c2ccc3c(c2)CCCC3)cc1	4664	0.2	-0.9	71.5*	-11.9	-2.1
CCn1c(-c2nonc2NC(=O)c2ccccc2)nc2ccccc21	20786*	1.2	-0.5	-5.4	-7.0	-1.4
O=S(=O)(NCCNc1ccc(Nc2ccccn2)nn1)c1ccccc1Cl	.	.	.	.	89.0*	.
CCOC(=O)c1c(C)nc2c(c1-c1cc(OC)c(OC)c(OC)c1)C(=O)c1ccccc1-2	19026*	5.0	?	-0.7	-5.5	-0.6
N#C/C(=C/c1ccc(F)cc1)c1nc(CCN2C(=O)c3ccccc3C2=O)cs1	16963*	-7.1	-2.1	11.2	-8.9	-2.8
CSc1ccccc1C(=O)N(CCn1cccn1)c1nc2ccccc2s1	.	.	.	.	3.0	.
Cc1onc(-c2ccccc2)c1C(=O)OCC(=O)Nc1ccc2c(c1)OCO2	19429*	2.5	2.3	9.3	-29.1	-1.9
Cc1[nH]c2ccccc2c1C(=O)/C=C/c1ccccc1Cl	2218	-1.2	-0.9	50.7*	1.9	-1.1
O=C(O)CNC(=O)c1ccccc1NC(=O)c1ccco1	22742*	-2.3	-1.2	0.1	-0.2	-1.2
O=C(COc1cccc2ccc(N3CCN(c4ccccc4)CC3)nc12)NCc1ccc(F)cc1	.	.	.	.	5.0	.
CCCCCCSc1ccc([C@@H]2[C@H]3C(=O)N(CC)C(=O)[C@H]3[C@]3(C(=O)OC)CCCN23)cc1	5108	0.7	-0.7	-15.1	-4.6	-6.9
Cc1ccc(S(=O)(=O)CCC(=O)Nc2nc3c(cc4c5c(cccc53)CC4)s2)cc1	.	.	.	.	10.0	.
